# Source: the supplement of paper PMC6555819
# Legend:
# Experiment in all cases: PBM binding z-score (relative to random genomic background probes); higher = stronger binding; sequences stand for … in GC…GCGATTGACAGCGTAGAATGAAGG
# [1] = system: RARb homodimer (NR concentration 270 nM)
# In short: (§1)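 On custom Agilent 4×180K arrays, double-stranded probes with 34-nt variable regions carried direct-repeat seeds, single-nucleotide variants, half-site ablations or random human genomic background. Ligand-free nuclear receptor dimers were applied for 1 h, and binding was read with antibodies against each partner (one per run). Binding z-scores come from regression-normalized fluorescence, with the random background probes as reference.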
# [2] = system: RARg:RXRa (NR concentration 270 nM, RXRa partner concentration 90 nM)
# In short: as §1
# [3] = system: RARg homodimer (NR concentration 270 nM)
# In short: as §1
# [4] = system: RXRa DBDmut IVT, anti-RXR (DBD mutation: RXRa K156A/R161A, NR concentration 90 nM)
# In short: as §1
# [5] = system: RXRa homodimer (NR concentration 180 nM)
# In short: as §1
# [6] = system: THRa:RXRa (NR concentration 90 nM, RXRa partner concentration 90 nM)
# In short: as §1
# [7] = system: THRa homodimer (NR concentration 90 nM)
# In short: as §1
# [8] = system: VDR:RXRa (NR concentration 270 nM, RXRa partner concentration 90 nM)
# In short: as §1
# [9] = system: VDR homodimer (NR concentration 270 nM)
# In short: as §1
Sequence,PBM binding z-score [1],PBM binding z-score [2],PBM binding z-score [3],PBM binding z-score [4],PBM binding z-score [5],PBM binding z-score [6],PBM binding z-score [7],PBM binding z-score [8],PBM binding z-score [9]
ATCTCTAGGTAACCAAGTCCAGTGAATGCCGAAC,0.289,0.196,0.238,0.275,0.184,0.825,0.807,0.999,0.463
CAAACTAGGTCACCGGAAGGTCGAAGTCCGCATG,4.74,6.69,6,1.66,4.65,4.04,2.22,4.47,1.97
CAAACTAGGTCAACGGAAGGTCAAAGTCCGCATG,5.37,8.1,6.98,2.17,5.99,4.24,2.34,5.56,3.65
ATTAGCAGGCCAAGGGTCACTCAAGATTAGTCCG,3.64,4.22,3.71,0.43,4.3,2.7,0.321,2.92,0.941
CGTCCAAGGCCATAGGAGGTCAGTGAAGACAGAT,3.61,2.74,3.57,0.911,1.74,3.89,1.18,2.71,1.42
TAGCCTAGGTCGGATCGGGCCAGTATACGCTATA,0.206,0.17,0.282,-1.2,-0.0599,2.67,-0.787,-0.475,-0.985
CCGAGTTGGTTATGGGGCATTCAGGCAACGGTGA,0.393,-0.17,-0.319,1.14,0.0354,0.111,0.472,0.221,0.996
CCTACTGGGCCAAAGGTTATTGATTCCAATGCTC,1.57,2.07,0.739,0.31,2.12,1.13,-0.123,1.34,0.0494
TGTCAAAGTACAAAGGTAACGTAAGTATCCACAC,1.01,1.41,1.32,0.417,0.984,1.33,-0.416,0.725,0.229
GCTGCTAGGTCAACTGATGGTCGGCTAAAGCTCG,3.67,4.74,5.56,1.82,2.91,3.09,0.97,1.4,0.148
AGTCAAAGTTCATCTAGGTAACGTACGATATGCT,3.93,5.49,5.82,4.69,4.69,3.28,0.448,5.15,5.04
CGAACTAGGTCATTGATAGGACAGTGAATAGTAA,2.83,4.58,4.22,2.29,2.34,2.61,0.97,2.27,1.35
CCTACTGGGCCACGAAAGGTCATTGAGTCAGTGA,4.62,4.82,4.58,0.536,5.23,3.79,0.857,4.67,1.69
TCTGCTAGGTCTGTTGGTCAGCTAACGAGCTGCC,-0.195,-0.258,-0.599,0.00538,-0.403,-0.454,-0.978,-0.568,-1.23
ATACCAAGGTAATCGTGAGGTCGTTGATACTAAC,1.44,1.55,0.586,0.482,1.2,3.27,2.64,3.1,3.08
CCTACTGGGCCAAAATGGTCATTGATGCCGATAA,0.177,0.104,0.0823,-0.811,-0.05,-0.37,-0.637,-0.0666,-0.747
TCTTATAGATCAGCAGGTTAAGAAAGCTGGCCAA,-0.092,0.0544,-0.0955,0.704,0.376,0.0186,-0.656,0.455,-0.144
CCTAGCATGCCAATCTGGGTCACTCAAGGCTTGA,1.86,0.768,0.691,0.255,0.917,2.93,0.266,0.733,-0.104
CCTTACGGGTCAAGGTTATAGCTCGGGTGGTACG,3.57,4.65,4.28,0.811,4.81,3.01,1.1,3.3,1.18
GTAACGAGGGCAAAGTTGATAGCATCTGTCGACG,1.38,1.97,1.78,2.73,2.08,1.41,-0.0253,1.53,1.7
TCGAGTAGGTTAGGAGCATTCAGAATGGCGTCGA,-0.383,-0.196,-0.317,-0.149,0.0721,-0.459,-0.881,-0.474,-0.161
CCTCGGAGGACAGAAGGTCAGAGCTGTCCGCTTT,3.43,3.39,2.55,0.0371,1.89,2.22,-0.0461,1.02,-0.131
AGAATGAGGTTACCAAAGATCGGGGAAACGCTTG,0.666,1.91,1.43,1.5,2.5,2.71,0.699,1.3,-0.00618
TCTGCTAGGTCAACGATGGTCAGCCAATCTGCTA,3.23,4.3,5.2,1.06,2.55,3.16,0.561,1.66,-0.316
CCAGAGAGGTGAGAAGGTAACTCAGCCTCGATTA,1.31,1.52,1.22,0.0821,1.05,1.19,0.396,0.23,0.477
TCTTGTATATCAAGCAGGTTAAGAAAGCCTGAGT,0.552,0.261,-0.15,0.788,0.587,0.47,-0.282,0.659,0.228
